Reference: PubChem BioAssay AID2073 (Sanford-Burnham Center for Chemical Genomics, 2009)
Out of some 290,000 compounds screened, about 570 (0.2%) were called active. About 1% were inconclusive and are not listed. Cut-off read from the data, not from the text of the source: active = inhibition mostly above about 51% (no sharp cut-off); inconclusive = no clear call, values can overlap the other calls; inactive = mostly below about 53%. For the sample, actives were picked, then their nearest neighbours and some compounds at random.

Target: Voltage-dependent N-type calcium channel subunit alpha-1B (Homo sapiens) (UniProt Q00975)
Sequence (Q00975 whole entry, looked up): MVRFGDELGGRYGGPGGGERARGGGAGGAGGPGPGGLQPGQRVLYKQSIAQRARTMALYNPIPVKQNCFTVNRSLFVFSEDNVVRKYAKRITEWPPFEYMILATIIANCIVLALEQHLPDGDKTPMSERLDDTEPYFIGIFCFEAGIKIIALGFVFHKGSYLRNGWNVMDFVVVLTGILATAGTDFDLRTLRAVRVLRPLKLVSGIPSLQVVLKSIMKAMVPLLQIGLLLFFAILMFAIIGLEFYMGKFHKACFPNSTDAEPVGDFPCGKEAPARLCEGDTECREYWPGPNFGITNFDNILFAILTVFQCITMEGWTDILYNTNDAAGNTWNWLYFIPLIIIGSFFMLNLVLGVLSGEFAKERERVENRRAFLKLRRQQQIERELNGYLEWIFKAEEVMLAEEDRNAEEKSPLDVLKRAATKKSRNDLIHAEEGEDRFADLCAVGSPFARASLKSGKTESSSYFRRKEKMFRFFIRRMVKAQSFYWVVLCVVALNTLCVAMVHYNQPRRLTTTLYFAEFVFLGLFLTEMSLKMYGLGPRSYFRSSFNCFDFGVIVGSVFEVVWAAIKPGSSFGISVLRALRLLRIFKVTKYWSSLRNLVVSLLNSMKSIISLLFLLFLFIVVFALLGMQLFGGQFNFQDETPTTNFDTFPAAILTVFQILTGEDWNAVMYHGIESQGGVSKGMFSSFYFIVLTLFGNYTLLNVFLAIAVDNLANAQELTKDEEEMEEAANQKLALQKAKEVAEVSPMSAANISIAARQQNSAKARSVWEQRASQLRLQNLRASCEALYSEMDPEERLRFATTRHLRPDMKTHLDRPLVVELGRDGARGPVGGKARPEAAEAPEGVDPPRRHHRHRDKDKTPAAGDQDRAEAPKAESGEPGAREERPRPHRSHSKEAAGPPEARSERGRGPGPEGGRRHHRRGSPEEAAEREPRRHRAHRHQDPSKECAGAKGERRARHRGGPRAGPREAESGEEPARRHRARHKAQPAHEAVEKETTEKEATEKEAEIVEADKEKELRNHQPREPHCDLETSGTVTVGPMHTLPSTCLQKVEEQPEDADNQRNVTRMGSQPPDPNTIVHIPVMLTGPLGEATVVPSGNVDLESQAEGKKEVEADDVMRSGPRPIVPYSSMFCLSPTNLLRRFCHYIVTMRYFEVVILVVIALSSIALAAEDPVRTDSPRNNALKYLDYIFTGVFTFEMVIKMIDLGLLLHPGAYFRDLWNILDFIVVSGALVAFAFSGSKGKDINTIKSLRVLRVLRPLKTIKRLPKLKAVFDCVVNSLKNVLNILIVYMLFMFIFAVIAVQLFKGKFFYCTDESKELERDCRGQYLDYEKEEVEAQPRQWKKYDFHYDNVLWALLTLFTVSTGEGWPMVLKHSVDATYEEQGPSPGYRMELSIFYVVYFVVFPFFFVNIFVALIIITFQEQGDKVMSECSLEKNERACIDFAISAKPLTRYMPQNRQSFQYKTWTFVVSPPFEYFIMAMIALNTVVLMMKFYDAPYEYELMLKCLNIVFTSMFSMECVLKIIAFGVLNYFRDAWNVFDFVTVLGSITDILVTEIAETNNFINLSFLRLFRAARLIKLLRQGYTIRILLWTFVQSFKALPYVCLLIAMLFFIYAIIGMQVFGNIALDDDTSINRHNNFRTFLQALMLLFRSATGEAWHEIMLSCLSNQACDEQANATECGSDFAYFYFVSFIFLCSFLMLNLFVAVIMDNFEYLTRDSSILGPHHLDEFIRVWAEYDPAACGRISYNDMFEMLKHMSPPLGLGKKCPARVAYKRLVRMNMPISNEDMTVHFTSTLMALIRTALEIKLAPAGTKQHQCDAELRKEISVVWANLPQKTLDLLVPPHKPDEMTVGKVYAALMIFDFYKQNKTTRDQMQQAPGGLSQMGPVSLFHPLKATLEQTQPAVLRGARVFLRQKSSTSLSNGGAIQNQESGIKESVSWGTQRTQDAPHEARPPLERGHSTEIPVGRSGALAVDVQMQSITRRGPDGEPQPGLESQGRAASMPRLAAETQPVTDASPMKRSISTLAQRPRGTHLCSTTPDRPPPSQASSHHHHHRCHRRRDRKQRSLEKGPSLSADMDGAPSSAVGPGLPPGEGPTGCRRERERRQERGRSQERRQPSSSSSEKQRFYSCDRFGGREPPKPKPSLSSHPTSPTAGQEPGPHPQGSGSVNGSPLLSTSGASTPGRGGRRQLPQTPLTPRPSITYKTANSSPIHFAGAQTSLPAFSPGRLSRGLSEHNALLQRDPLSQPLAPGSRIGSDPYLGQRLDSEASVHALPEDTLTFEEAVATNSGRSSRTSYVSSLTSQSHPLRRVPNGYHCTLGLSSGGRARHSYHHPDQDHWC
Assay: disruptors of CaV2.2 binding to Mint1 – biochemical, HTRF (AID 2073)
Conditions: HTRF protein-protein interaction, Mint1-CaV2.2, at 20 µM, stronger effect = higher value
[1] = measured here: average of repeat tests

Row | SMILES | inhibition | inhibition [1] [%]
1 | Cc1cc(C)c(C#N)c(Nc2ccccc2Cl)n1 | 5.7% (inactive) | –
2 | O=C(COC(=O)c1cccs1)NCc1ccco1 | -0.7% (inactive) | –
3 | CNC(=S)NNC(=O)c1c(C)nc2cc(C)ccn12 | 0.7% (inactive) | –
4 | Cc1ccc(-n2c(=O)c3cc4c(=O)n(-c5ccc(C)c(C)c5)c(=O)c4c(C(=O)c4ccc(C(=O)O)cc4)c3c2=O)cc1C | 85% (active) | –
5 | Cc1ccc2c(COC(=O)c3ccc(NC(=O)CC#N)cc3)cc(=O)oc2c1C | 57.8% (inactive) | 36.4
6 | Cc1ccc(S(=O)(=O)N2c3ccccc3OCC2C(C)(C)C)cc1 (stereo unspecified) | 1.7% (inactive) | –
7 | Cc1ccc(N=C2NC(=O)S/C2=C\c2ccco2)cc1 | 29.6% (inactive) | –
8 | CCn1c(SCc2ccc(C)cc2)nnc1-c1cnccn1 | 1.9% (inactive) | –
9 | O=C(COc1ccccc1Cl)Nc1ccc(CN2CCOCC2)cc1 | -4.3% (inactive) | –
10 | COc1cccc(C(=O)NC2CC3CCCC(C2)N3CC(=O)Nc2ccc(N(C)C)cc2)c1 (stereo unspecified) | -12.2% (inactive) | –
11 | O=C(c1ccc2nc(-c3ccco3)c(-c3ccco3)nc2c1)N1CCN(c2ccccc2)CC1 | 47.9% (inactive) | –
12 | Cc1cccc2sc(NC(=O)c3cccc(S(=O)(=O)N4CCc5ccccc54)c3)nc12 | 68.3% (active) | –
13 | O=C(O)C1CCC(N2C(=O)c3c(Cl)c(Cl)c(Cl)c(Cl)c3C2=O)CC1 (stereo unspecified) | 81.3% (active) | –
14 | COC(=O)C1=C(C)NC(C)=C(C(=O)OCC2CCCO2)C1c1cccc(Br)c1 (stereo unspecified) | 13.6% (inactive) | –
15 | COc1nc2ccccc2nc1OC | -4.1% (inactive) | –
16 | CCOC(=O)c1ccc(N2C(=O)CC(C(=O)OC)=C2C)cc1 | 3.2% (inactive) | –
17 | COc1ccc(/C=C/C(=O)NC(=S)Nc2cc3oc4ccccc4c3cc2OC)cc1 | 0.7% (inactive) | –
18 | Cc1[nH]n(C(N)=S)c(=O)c1N=Nc1cccc([N+](=O)[O-])c1C | 14.9% (inactive) | –
19 | COc1ccc(/C=C(\NC(=O)/C=C/c2ccco2)C(=O)NCCc2nc3ccccc3[nH]2)cc1 | 52.5% (active) | –
20 | COc1cc(OC)c(C2CC(=O)N3CN(c4ccc(C)cc4)CSC3=C2C#N)cc1OC (stereo unspecified) | 65.7% (inactive) | 14.9
21 | O=C(/C=C/c1cccs1)Nc1nc(-c2ccccc2)cs1 | 10% (inactive) | –
22 | COc1ccccc1NC(=O)c1c(NC(=O)CCC(=O)O)sc2c1CCCCC2 | 25% (inactive) | –
23 | Cc1ccc(-c2nc3ccccc3o2)cc1NC(=O)c1ccc2c(c1)OCO2 | -1.5% (inactive) | –

Row | SMILES | inhibition | inhibition [1] [%]
24 | Oc1c(Br)cc(C=Nc2ccc3nc(-c4ccccc4)[nH]c3c2)c(O)c1Br | 83.1% (active) | –
25 | Cc1cccc(Oc2sc(C(=O)c3ccccc3)c(N)c2C#N)c1C | 4.2% (inactive) | –
26 | COc1ccc2c(Cl)c(C(=O)N/N=C3\CCCC(=O)C3)sc2c1 | 50.9% (active) | –
27 | CCOc1ccc(/C=N/NC(=O)CSc2n[nH]c(=O)[nH]c2=O)cc1OC | -0.5% (inactive) | –
28 | COc1ccc2cc(C(c3nnnn3C(C)(C)C)N3CCc4ccccc4C3)c(=O)[nH]c2c1 (stereo unspecified) | 33% (inactive) | –
29 | Oc1ccc(Br)cc1CNc1cnc2ccccc2c1 | 13.6% (inactive) | –
30 | O=[N+]([O-])c1cccc(CSc2nnc3ccccn23)c1 | 13.5% (inactive) | –
31 | COc1ccc(N=C2NC(=O)/C(=C\c3ccco3)S2)cc1 | 81.2% (active) | –
32 | Cc1ccc(C(=O)N/C(=C\c2ccc(-c3cccc([N+](=O)[O-])c3)o2)C(=O)NCCCN2CCOCC2)cc1 | -1.4% (inactive) | –
33 | CC(c1nnc(SCC(=O)Nc2cccnc2Cl)n1Cc1ccccc1)N(C)C (stereo unspecified) | 1% (inactive) | –
34 | C#CCOCCOCCOCCNc1nc(N2CCN(C(=O)[C@H](Cc3cc4ccccc4[nH]3)n3cc([C@@H](N)Cc4ccc(O)cc4)nn3)CC2)nc(N2CCN(C(=O)[C@H](Cc3cc4ccccc4[nH]3)n3cc([C@@H](N)CC(C)C)nn3)CC2)n1 | 51.5% (active) | –
35 | Cc1ccsc1/C=N/NC(=O)CO | 7.8% (inactive) | –
36 | CC(=O)Nc1ccc(NC(=O)COC(=O)c2cnccn2)cc1 | 15.7% (inactive) | –
37 | CCCCc1[nH]nc2c1C1(C(=O)N(CC)c3ccccc31)C(C#N)=C(N)O2 (stereo unspecified) | -5.8% (inactive) | –
38 | O=C(CCCn1c(=S)[nH]c2ccccc2c1=O)NC1CCCC1 | -32.5% (inactive) | –
39 | CCOc1ccc(NC(=O)NC(=O)N(C)S(=O)(=O)c2ccc(C)cc2)cc1 | 8.1% (inactive) | –
40 | Cc1ccc(NC(=O)Nc2nnc(-c3ccncc3)s2)cc1C | 76.4% (active) | –
41 | CC1(C)Cc2nc3sc(C(=O)NCCCO)c(N)c3cc2CS1 | 30.6% (inactive) | –
42 | CSc1nc(-c2ccc(C)cc2)[nH]c1S(=O)(=O)c1ccccc1 | -18.4% (inactive) | –
43 | Cc1ccc2c(c1C)NC(C(=O)O)C1CC=CC21 (stereo unspecified) | 42.8% (inactive) | –
44 | O=C(Nc1nc2ccccc2s1)c1cccc(S(=O)(=O)N2CCc3ccccc32)c1 | 8.8% (inactive) | –
45 | CCC(=O)N1CC2(C)CN(C(=O)CC)CC(C)(C1)C2 | -2.6% (inactive) | –
46 | O=C(CSc1nnc(SCc2ccccc2)s1)N/N=C/c1c[nH]c2ccccc12 | 44.7% (inactive) | –

Row | SMILES | inhibition | inhibition [1] [%]
47 | COCCCNC(=O)c1cc2c(-c3ccc(Cl)cc3)nn(C)c2s1 | 13% (inactive) | –
48 | COc1ccc(-c2cc(-c3ccco3)[nH]c(=O)c2C#N)cc1 | 24.8% (inactive) | –
49 | CCc1ccc2nc(NC(=O)c3ccc(N4C(=O)CCC4=O)cc3)sc2c1 | 32.1% (inactive) | –
50 | O=C(N/N=C/c1ccc([N+](=O)[O-])cc1)c1cc(C2CC2)[nH]n1 | -0.6% (inactive) | –
51 | N#Cc1c(-c2ccccc2)cc(-c2ccco2)c(C#N)c1N | 53.5% (active) | –
52 | Cc1ccc(NC(=O)Cn2sc3nc(C)cc(C)c3c2=O)c(Cl)c1 | 70.3% (active) | –
53 | Cc1ccc(C(=O)N/N=C/c2c(O)ccc3ccccc23)cn1 | 14.1% (inactive) | –
54 | CCc1nnc(N/N=C/c2c(Cl)cccc2Cl)n1N | -7.9% (inactive) | –
55 | O=C(NCCCN1CCOCC1)c1sc2cc([N+](=O)[O-])ccc2c1Cl | 67.7% (active) | –
56 | COCCSc1nnc(NC(=O)c2ccc3c(c2)OCO3)s1 | 3.7% (inactive) | –
57 | O=C(O)C1CCC(N2C(=O)c3cccc([N+](=O)[O-])c3C2=O)CC1 (stereo unspecified) | 5.9% (inactive) | –
58 | O=c1[nH]c(SCc2n[nH]c(=S)n2-c2ccccc2)nc2sc3c(c12)CCC3 | 17.3% (inactive) | –
59 | Cc1ccc(NC(=O)c2nsc(Cl)c2Cl)cc1 | 18.9% (inactive) | –
60 | COc1ccc(CCc2nnc(CCC(=O)NCc3ccc4ncccc4c3)o2)cc1 | -2.5% (inactive) | –
61 | O=C(O)CCCCC1CCSS1 (stereo unspecified) | 101% (active) | –
62 | O=C(NC1CC1)c1cc(-c2ccco2)nc2ccccc12 | 38.6% (inactive) | –
63 | CCn1cc(-c2ccnc3cc(C(=O)O)nn23)c(C)n1 | 39.6% (inactive) | –
64 | CN(C)S(=O)(=O)c1cccc(NC(=S)Nc2cccc3cnccc23)c1 | 51.6% (active) | –
65 | COC(=O)c1ccc(NC(=O)CCn2cccc2)cc1 | 3.2% (inactive) | –
66 | CCc1cc2c(=O)c(-c3nc4ccccc4[nH]3)coc2c(CN2CCCCC2)c1O | 9.7% (inactive) | –
67 | CC1(C)Cc2c(c(-c3ccco3)nc3sc4c(NCCCO)ncnc4c23)CO1 | 5.3% (inactive) | –
68 | Oc1c(C=Nc2ccccc2)sc(=S)n1Cc1ccccc1 | -4.9% (inactive) | –
69 | CC(C)(C)c1ccc(C(=O)N/N=C/c2ccc(OCCCF)cc2)cc1 | 21.6% (inactive) | –

Row | SMILES | inhibition | inhibition [1] [%]
70 | COc1ccc(-c2cc(C(F)(F)F)c(C#N)c(SCC(=O)O)n2)cc1 | 22% (inactive) | –
71 | Cc1ccc(N2CCN(/N=C/C=C/c3ccccc3)CC2)cc1 | 2.8% (inactive) | –
72 | CCOC(=O)/C(C#N)=C/c1cccc(F)c1 | 15.3% (inactive) | –
73 | Cc1cc(C)cc(NC(=S)NCc2cccnc2)c1 | -3.3% (inactive) | –
74 | O=C(N/N=C/c1ccc([N+](=O)[O-])o1)c1cn(-c2ccccc2)nc1-c1ccccc1 | 60.4% (inactive) | 2.1
75 | CC(=O)Nc1ccc(S(=O)(=O)N2CCN(S(=O)(=O)N3CCOCC3)CC2)cc1 | -2.3% (inactive) | –
76 | NC(=O)CCC(NS(=O)(=O)c1ccc(Cl)cc1)C(=O)NCc1ccccc1 (stereo unspecified) | -16.2% (inactive) | –
77 | Cc1cc(C)nc(Nc2ncc(O)n2-c2ccc(C)c(Cl)c2)n1 | 6% (inactive) | –
78 | N#CC(C#N)=c1ccc2c(c1)N1C3=C(CCCC3)CC3CCCCC31N=2 (stereo unspecified) | -36.3% (inactive) | –
79 | O=C1NC(=Nc2ccccc2)/C(=C/c2ccco2)S1 | 24.1% (inactive) | –
80 | COc1cccc(C(=O)NC2CC3CCCC(C2)N3CC(=O)Nc2ccccc2)c1 (stereo unspecified) | 55% (active) | –
81 | CCC1Oc2ccc(C)cc2N(CC(=O)N(Cc2cccnc2)Cc2cccc(F)c2)C1=O (stereo unspecified) | -3.3% (inactive) | –
82 | CSc1nc(N2CCN(c3ccccc3)CC2)cc(N2CCN(c3ccccc3)CC2)n1 | 18.7% (inactive) | –
83 | CN(C(=S)Nc1ccc(Oc2ccccc2)cc1)c1ccc(O)cc1 | 11% (inactive) | –
84 | COc1ccc(-c2noc(N3CCC(C(=O)Nc4ccccc4Cl)CC3)n2)cc1 | 1.9% (inactive) | –
85 | O=C(O)CC(C(=O)O)N1C(=O)/C(=C/C=C/c2ccco2)SC1=S (stereo unspecified) | 27.4% (inactive) | –
86 | O=c1c2c3n(c(=O)nc2[nH]n1-c1ccccc1)CCCCC3 | 1.1% (inactive) | –
87 | CSc1cccc(NC(=O)C2CCN(C(=O)c3ccccc3C)CC2)c1 | 3.1% (inactive) | –
88 | CCc1ccc2[nH]c(=O)c(C(c3nnnn3CC3CCCO3)N3CCCc4ccccc43)cc2c1 (stereo unspecified) | 73% (inactive) | 15.4
89 | O=C(CSc1nc2scc(-c3ccco3)c2c(=O)n1-c1ccccc1)NCC1CCCO1 (stereo unspecified) | 55% (active) | –
90 | NS(=O)(=O)c1ccc(N=Nc2c(O)c(C(=O)O)cc3ccccc23)cc1 | 20.5% (inactive) | –
91 | COc1cccc(-c2nnc(Nc3nc4c(F)cccc4s3)o2)c1 | 43.9% (inactive) | –
92 | Cc1c(-c2ccnc3cc(C(=O)O)nn23)cnn1C | 49.5% (inactive) | –
